In PubChem BioAssay AID1026 (Columbia University Molecular Screening Center, 2008):

Target: Bifunctional epoxide hydrolase 2 (Homo sapiens) (UniProt P34913)
Test: sEH inhibitor concentration-response potency, dose response, biochemical, human sEH, fluorescence, Infinite200 (AID 1026)
Conditions: recombinant human sEH, fluorogenic substrate, at 0.2 µM, hits give high values; call rule not given here

Sequence of Bifunctional epoxide hydrolase 2 (Homo sapiens) (P34913 whole entry, looked up): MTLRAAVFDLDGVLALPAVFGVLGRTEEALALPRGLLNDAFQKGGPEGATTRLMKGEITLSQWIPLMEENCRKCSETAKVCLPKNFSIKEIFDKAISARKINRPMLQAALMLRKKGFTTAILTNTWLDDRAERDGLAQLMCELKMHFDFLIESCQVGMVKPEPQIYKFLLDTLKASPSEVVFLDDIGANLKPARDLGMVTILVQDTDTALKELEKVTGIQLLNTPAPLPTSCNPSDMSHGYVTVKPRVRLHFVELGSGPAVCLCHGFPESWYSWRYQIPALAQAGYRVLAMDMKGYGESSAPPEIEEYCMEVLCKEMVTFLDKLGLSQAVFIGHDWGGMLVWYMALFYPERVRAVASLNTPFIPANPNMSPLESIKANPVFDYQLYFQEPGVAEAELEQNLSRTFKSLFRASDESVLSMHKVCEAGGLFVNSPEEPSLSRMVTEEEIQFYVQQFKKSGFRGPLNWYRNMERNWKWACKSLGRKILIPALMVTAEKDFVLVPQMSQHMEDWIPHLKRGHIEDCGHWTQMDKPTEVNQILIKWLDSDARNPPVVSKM

inhibition, inactive:
O=C(NCc1ccc2c(c1)OCO2)C1CCN(c2ccc(S(=O)(=O)N3CCCC3)cc2)CC1 52.2%
Cc1cc2nc(-c3ccc(SCC(=O)N4CCN(C(=O)c5ccco5)CC4)nc3)[nH]c2cc1C 48%
Cc1ccc(NC(=O)NCCCc2ccccc2)cc1 48.7%
COc1ccc(OC)c(/C=N/NC(=O)c2csc3ccccc23)c1 51.1%
CCOc1ccc(NC(=O)N2CCC(c3ccc(C)cc3)C2)cc1 (stereo not drawn) 50.5%
COC(=O)[C@@H](NC(=O)NCc1ccccc1Cl)C(C)C 61.5%
CCc1c(C)nc2ncnn2c1N1CCC(C(=O)NCc2ccc3c(c2)OCO3)CC1 41%
O=C(Nc1ccc(Cc2ccncc2)cc1)C1CCC(N2C(=O)C3C4C=CC(C5CC45)C3C2=O)CC1 (stereo not drawn) 56.4%
